Assay results: PubChem BioAssay
Several values for one entry are separate records, joined by “and”; a condition that tells them apart may be missing. Identical values can stand only once. Unmarked numbers belong to inactive results. Activity calls are given as the source filed them.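 How the source made its calls: active means thallium flux through the channel raised or lowered by more than 3 SD from vehicle-only wells, actives on both sides; inactive means the rest.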

The compounds below were run on R275C/beta1 (assay: BK channel mutant inhibitors and activators – cell-based, U2OS BacMam, thallium flux, beta subunits, selectivity assay, profiling panel (AID 1259406;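 further: initial slope of Thallos dye fluorescence rise after thallium is added; log ratio against the mean of 0.3% DMSO vehicle wells on the same plate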)). Settings: U2OS BacMam BK variants, at 30 µM.

| SMILES | log fold change Tl+ flux |
| --- | --- |
| O=c1[nH]cc(F)c(=O)[nH]1 | 0.0262 |
| CCc1nc(N)nc(N)c1-c1ccc(Cl)cc1 | -0.00379 |
| CCc1cccc2c3c([nH]c12)C(CC)(CC(=O)O)OCC3 (stereo not drawn) | 0.127 (active) |
| Nc1ncn([C@@H]2O[C@H](CO)[C@@H](O)[C@H]2O)c(=O)n1 | 0.00104 |
| Cc1ccccc1C(OCCN(C)C)c1ccccc1 (stereo not drawn) | 0.0357 and 0.0895 |
| Cc1ccc(C)c(OCCCC(C)(C)C(=O)O)c1 | 0.0657 |
| NC(=O)c1cnccn1 | 0.0553 |
| CCCCCCNC(=O)n1cc(F)c(=O)[nH]c1=O | 0.00244 |
| COC1=CC(=O)C[C@@H](C)[C@]12Oc1c(Cl)c(OC)cc(OC)c1C2=O | 0.0145 |
| Cc1ncc([N+](=O)[O-])n1CC(C)O (stereo not drawn) | 0.00616 |
| N[C@@H](C(=O)N[C@@H]1C(=O)N2C(C(=O)O)=C(Cl)CS[C@H]12)c1ccccc1 | 0.0103 |
| CO[C@@]1(NC(=O)Cc2cccs2)C(=O)N2C(C(=O)O)=C(COC(N)=O)CS[C@@H]21 | 0.00671 |
| OCCN1CCN(CCCN2c3ccccc3Sc3ccc(C(F)(F)F)cc32)CC1 | 0.409 (active) |
| CN(C)CCOC(c1ccc(Cl)cc1)c1ccccn1 (stereo not drawn) | -0.0266 |
| Cc1onc(-c2c(Cl)cccc2Cl)c1C(=O)N[C@@H]1C(=O)N2[C@@H]1SC(C)(C)[C@@H]2C(=O)O | 4.8e-05 |
| COc1cc2nc(N(C)CCCNC(=O)C3CCCO3)nc(N)c2cc1OC (stereo not drawn) | 0.0106 |
| NS(=O)(=O)c1cc(C2(O)NC(=O)c3ccccc32)ccc1Cl (stereo not drawn) | -0.0254 |
| CN(C)CCc1c[nH]c2ccc(C[C@H]3COC(=O)N3)cc12 | 0.0275 |
| Cc1ccc(-c2cc(C(F)(F)F)nn2-c2ccc(S(N)(=O)=O)cc2)cc1 | 0.012 |
| CN[C@H]1CC[C@@H](c2ccc(Cl)c(Cl)c2)c2ccccc21 | 0.549 (active) and 0.546 (active) |

| SMILES | log fold change Tl+ flux |
| --- | --- |
| O=S(=O)(O)CCS | -0.0746 |
| C/C=C/C(=O)N(CC)c1ccccc1C | -0.0206 |
| COc1ccc(OC)c(C(O)CNC(=O)CN)c1 (stereo not drawn) | -0.0304 |
| Cn1cnc([N+](=O)[O-])c1Sc1ncnc2nc[nH]c12 | 0.0023 |
| c1ccc2[nH]c(-c3cscn3)nc2c1 | -0.0377 |
| CCCNCC(O)COc1ccccc1C(=O)CCc1ccccc1 (stereo not drawn) | 0.184 (active) |
| NC(=O)N1c2ccccc2CC(=O)c2ccccc21 | 0.0898 (active) |
| Cc1cn([C@H]2C[C@H](N=[N+]=[N-])[C@@H](CO)O2)c(=O)[nH]c1=O | -0.0324 |
| CN(CCOc1ccc(CC2SC(=O)NC2=O)cc1)c1ccccn1 (stereo not drawn) | 0.113 (active) and 0.178 (active) |
| COc1ccccc1OCC(O)COC(N)=O (stereo not drawn) | -0.013 |
| OC(CCN1CCCC1)(c1ccccc1)C1CCCCC1 (stereo not drawn) | 0.0416 |
| O=C1C(CCS(=O)c2ccccc2)C(=O)N(c2ccccc2)N1c1ccccc1 (stereo not drawn) | 0.0129 |
| COC(=O)Nc1nc2ccc(C(=O)c3ccccc3)cc2[nH]1 | 0.00663 |
| CCn1cc(C(=O)O)c(=O)c2cc(F)c(N3CCN(C)CC3)cc21 | 0.0145 |
| CN1CCCC(n2nc(Cc3ccc(Cl)cc3)c3ccccc3c2=O)CC1 (stereo not drawn) | 0.101 (active) |
| NCc1ccc(S(N)(=O)=O)cc1 | -0.0404 |
| Clc1ccc2c(c1)C(N1CCNCC1)=Nc1ccccc1O2 | 0.123 (active) |
| CC(C)(C)NCC(O)COc1cccc2c1C[C@H](O)[C@H](O)C2 (stereo partly drawn) | -0.0239 |
| NS(=O)(=O)c1cc2c(cc1Cl)NC=NS2(=O)=O | 0.0235 |

The compounds below were run on R275C/beta2Delta in the same assay as above. Settings: U2OS BacMam BK variants, at 30 µM.

| SMILES | log fold change Tl+ flux |
| --- | --- |
| O=c1[nH]cc(F)c(=O)[nH]1 | -0.0331 |
| CCc1nc(N)nc(N)c1-c1ccc(Cl)cc1 | 0.00565 |
| CCc1cccc2c3c([nH]c12)C(CC)(CC(=O)O)OCC3 (stereo not drawn) | 0.0673 |
| Nc1ncn([C@@H]2O[C@H](CO)[C@@H](O)[C@H]2O)c(=O)n1 | 0.0218 |
| Cc1ccccc1C(OCCN(C)C)c1ccccc1 (stereo not drawn) | 0.0594 and 0.0469 |
| Cc1ccc(C)c(OCCCC(C)(C)C(=O)O)c1 | 0.0312 |
| NC(=O)c1cnccn1 | -0.0119 |
| CCCCCCNC(=O)n1cc(F)c(=O)[nH]c1=O | -0.0282 |
| COC1=CC(=O)C[C@@H](C)[C@]12Oc1c(Cl)c(OC)cc(OC)c1C2=O | -0.00445 |
| Cc1ncc([N+](=O)[O-])n1CC(C)O (stereo not drawn) | -0.0048 |
| N[C@@H](C(=O)N[C@@H]1C(=O)N2C(C(=O)O)=C(Cl)CS[C@H]12)c1ccccc1 | 0.0124 |
| CO[C@@]1(NC(=O)Cc2cccs2)C(=O)N2C(C(=O)O)=C(COC(N)=O)CS[C@@H]21 | -0.0512 |
| OCCN1CCN(CCCN2c3ccccc3Sc3ccc(C(F)(F)F)cc32)CC1 | 0.0662 |
| CN(C)CCOC(c1ccc(Cl)cc1)c1ccccn1 (stereo not drawn) | 0.0559 |
| Cc1onc(-c2c(Cl)cccc2Cl)c1C(=O)N[C@@H]1C(=O)N2[C@@H]1SC(C)(C)[C@@H]2C(=O)O | 0.00693 |
| COc1cc2nc(N(C)CCCNC(=O)C3CCCO3)nc(N)c2cc1OC (stereo not drawn) | -0.00473 |
| NS(=O)(=O)c1cc(C2(O)NC(=O)c3ccccc32)ccc1Cl (stereo not drawn) | -0.0423 |
| CN(C)CCc1c[nH]c2ccc(C[C@H]3COC(=O)N3)cc12 | -0.0113 |
| Cc1ccc(-c2cc(C(F)(F)F)nn2-c2ccc(S(N)(=O)=O)cc2)cc1 | -0.0274 |
| CN[C@H]1CC[C@@H](c2ccc(Cl)c(Cl)c2)c2ccccc21 | -0.0453 and -0.0183 |

| SMILES | log fold change Tl+ flux |
| --- | --- |
| O=S(=O)(O)CCS | -0.00238 |
| C/C=C/C(=O)N(CC)c1ccccc1C | 0.013 |
| COc1ccc(OC)c(C(O)CNC(=O)CN)c1 (stereo not drawn) | -0.0183 |
| Cn1cnc([N+](=O)[O-])c1Sc1ncnc2nc[nH]c12 | -0.053 |
| c1ccc2[nH]c(-c3cscn3)nc2c1 | -0.0148 |
| CCCNCC(O)COc1ccccc1C(=O)CCc1ccccc1 (stereo not drawn) | 0.136 (active) |
| NC(=O)N1c2ccccc2CC(=O)c2ccccc21 | 0.1 (active) |
| Cc1cn([C@H]2C[C@H](N=[N+]=[N-])[C@@H](CO)O2)c(=O)[nH]c1=O | 0.0219 |
| CN(CCOc1ccc(CC2SC(=O)NC2=O)cc1)c1ccccn1 (stereo not drawn) | 0.0398 and 0.0538 |
| COc1ccccc1OCC(O)COC(N)=O (stereo not drawn) | -0.018 |
| OC(CCN1CCCC1)(c1ccccc1)C1CCCCC1 (stereo not drawn) | -0.0288 |
| O=C1C(CCS(=O)c2ccccc2)C(=O)N(c2ccccc2)N1c1ccccc1 (stereo not drawn) | -0.0044 |
| COC(=O)Nc1nc2ccc(C(=O)c3ccccc3)cc2[nH]1 | -0.00163 |
| CCn1cc(C(=O)O)c(=O)c2cc(F)c(N3CCN(C)CC3)cc21 | -0.0279 |
| CN1CCCC(n2nc(Cc3ccc(Cl)cc3)c3ccccc3c2=O)CC1 (stereo not drawn) | -0.0285 |
| NCc1ccc(S(N)(=O)=O)cc1 | 0.176 (active) |
| Clc1ccc2c(c1)C(N1CCNCC1)=Nc1ccccc1O2 | 0.0319 |
| CC(C)(C)NCC(O)COc1cccc2c1C[C@H](O)[C@H](O)C2 (stereo partly drawn) | 0.0276 |
| NS(=O)(=O)c1cc2c(cc1Cl)NC=NS2(=O)=O | 0.0235 |
